High-throughput results: PubChem BioAssay, National Center for Advancing Translational Sciences (NCATS)
NPC1 prom act = qHTS Assay for NPC1 Promoter Activators; Huh7 NPC1 promoter luciferase reporter, 24 h; 2.4% of 320,000 active; AID 485313, 2010; Potency, µM (series often up to 9.22 µM), most hits filed as activators; also: nearly all actives have a fitted effect of over 60% in size
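NPC1 promoter–luciferase Huh7 cells; 24 h compound; luminescence.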
ELG1 genotoxic = qHTS screen for small molecules that induce genotoxicity in human embryonic kidney (HEK293T) cells expressing luciferase-tagged ELG1 | Potency, µM (doses to about 46 µM), actives largely listed as activators | 1.3% of 330,000 active | HEK293T ELG1-luciferase reporter, luminescence, 16 h; also: nearly all actives have a fitted effect of over 60% in size
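ELG1-luciferase HEK293T cells, 2,000/well; compound pinned in; 16 hr, 37 °C, 5% CO2; ONE-Glo, 30 min RT; luminescence on CCD imager.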
FLuc modulator = qHTS profiling assay for firefly luciferase inhibitor/activator using purifed enzyme and Km concentrations of substrates (counterscreen for miR-21 project); 6.9% of 360,000 active; purified FLuc, Km substrates, luminescence inhibition; Luciferin 4-monooxygenase (Photinus pyralis), P08659; Potency, µM (highest dose often 57.5 µM), usual class: inhibitors; AID 588342, 2011; also: nearly all actives have a fitted effect of over 55% in size
Target sequence (P08659 whole entry, looked up): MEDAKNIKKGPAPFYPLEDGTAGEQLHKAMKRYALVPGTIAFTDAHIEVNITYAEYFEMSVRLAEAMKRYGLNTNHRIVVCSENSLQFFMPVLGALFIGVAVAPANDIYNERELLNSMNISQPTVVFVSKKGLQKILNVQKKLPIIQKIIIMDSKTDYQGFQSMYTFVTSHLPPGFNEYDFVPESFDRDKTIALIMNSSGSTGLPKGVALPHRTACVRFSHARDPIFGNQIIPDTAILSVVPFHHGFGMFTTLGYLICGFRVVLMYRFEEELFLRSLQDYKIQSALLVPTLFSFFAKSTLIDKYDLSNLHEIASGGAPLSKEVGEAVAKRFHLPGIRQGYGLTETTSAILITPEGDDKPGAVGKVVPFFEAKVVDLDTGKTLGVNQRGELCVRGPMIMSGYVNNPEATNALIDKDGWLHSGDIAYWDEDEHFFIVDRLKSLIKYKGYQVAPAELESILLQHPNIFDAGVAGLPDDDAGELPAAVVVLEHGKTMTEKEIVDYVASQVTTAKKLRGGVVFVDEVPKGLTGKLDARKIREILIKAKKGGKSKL
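Purified P. pyralis luciferase, 10 nM final, with Km-level 10 uM D-luciferin and 10 uM ATP in 50 mM Tris acetate pH 7.5, 10 mM Mg acetate, 0.01% Tween-20, 0.05% BSA; 6-point qHTS titration about 60 µM downward; luminescence read.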
Rab9 promoter act = qHTS Assay for Rab9 Promoter Activators. 2.8% of 320,000 active. Huh7 Rab9 promoter-luciferase reporter, luminescence, 24 h. Potency, µM (titrated, usually from 9.22 µM), usual class: activators. AID 485297, 2010; also: nearly all actives have a fitted effect of over 60% in size
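Promoter activation is measured as luciferase luminescence in Huh7 cells stably transfected with a Rab9 promoter–luciferase construct, following 24 h compound exposure at 37 °C and 10 min reagent incubation at ambient temperature.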
ELG1 repair inh = qHTS screen for small molecules that inhibit ELG1-dependent DNA repair in human embryonic kidney (HEK293T) cells expressing luciferase-tagged ELG1 | HEK293T ELG1-luciferase reporter, luminescence, 16 h; DNA damage induced by 5-fluorouridine | Potency, µM (highest dose often 46.1 µM), actives largely listed as inhibitors | 2.3% of 330,000 active | AID 504467, 2011; also: nearly all actives have a fitted effect of over 55% in size
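Luminescence from the luciferase reporter, measured 30 min after ONE-Glo reagent at room temperature, was the read-out. Beforehand, 2,000 cells per well were exposed for 16 hr at 37 °C to 5-fluorouridine together with compound or vehicle.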
SMN2 splice enh = qHTS Assay for Enhancers of SMN2 Splice Variant Expression | HEK293 SMN2-luciferase splicing reporter, luminescence, 30-36 h | Potency, µM (top dose mostly 46.1 µM), usual class: activators | 2.8% of 210,000 active | AID 1458, 2008; also: nearly all actives have a fitted effect of over 55% in size
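qHTS luciferase splicing reporter: luminescence rises when SMN2 exon 7 is included in transfected HEK293 cells. Compound exposure lasted 30-36 h at 37C, with 4.5 mM final sodium butyrate as control, followed by a ONE-Glo read.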
Of the large screens only hits and unclear results are named; the others gave an inactive call. The list is not random: actives were taken first. Their share in the collection is about 9.3%. Calls follow the shape of the dose curve; as a rule, active = well fitted curve in the direction sought with a large enough effect; inconclusive = small, poorly fitted or top-dose-only effect, or another doubt; inactive = no such curve, though single readings can be large; an effect the other way counts as inactive or inconclusive.

CCOC(=O)c1c(NC(=O)C2C3C=CC(C3)C2C(=O)O)sc2c1CC(C)(C)OC2 (stereo unspecified)	none
C#Cc1ccc([C@H]2C=C(C(=O)N3CCN(Cc4ccc5c(c4)OCO5)CC3)O[C@@H](OCC)[C@@H]2CCCO)cc1	ELG1 repair inh 18µM (no result: SMN2 splice enh)
Cc1c(C(C)C)c(=O)n(-c2ccc(S(=O)(=O)N3CCOCC3)cc2)n1C	none (no result: SMN2 splice enh)
CC(C)(C)c1cc(C(=O)N/N=C/c2ccccn2)n[nH]1	FLuc modulator inconclusive, ELG1 repair inh inconclusive (no result: SMN2 splice enh)
CCOC(=O)c1cnc(-c2ccccc2)nc1N(C)C	ELG1 genotoxic 11µM, FLuc modulator 15µM, ELG1 repair inh inconclusive, SMN2 splice enh 4.5µM
CC(C)(C)NC(=S)NC(=O)C12CC3CCC(CC(C3)C1)C2	none
COc1ccc2cc(-c3cc(C(=O)OCC(=O)Nc4c(C)n(C)n(-c5ccccc5)c4=O)c4ccccc4n3)ccc2c1	NPC1 prom act inconclusive, FLuc modulator 0.13µM, Rab9 promoter act inconclusive, ELG1 repair inh inconclusive, SMN2 splice enh 2µM
CCCC(=O)Nc1ccc(-c2csc(N/N=C\c3ccncc3)n2)cc1	NPC1 prom act inconclusive, FLuc modulator 3µM, Rab9 promoter act inconclusive, ELG1 repair inh inconclusive (no result: SMN2 splice enh)
CC(=O)Oc1ccc(NC(=O)C2CCCCC2)c(C(=O)O)c1	none
CCN(CC)S(=O)(=O)c1cc(NC(=O)CSc2nc3c(cc2C#N)C(=O)CC(C)(C)C3)ccc1C	ELG1 repair inh 21µM
CCOc1ccc(CCNC(=O)c2ccc3nc(N4CCC(C)CC4)sc3c2)cc1OCC	none (no result: NPC1 prom act, ELG1 genotoxic, Rab9 promoter act, ELG1 repair inh)
COc1ccc(C(=O)Nc2ccc(N3CCN(C)CC3)cc2)cc1	NPC1 prom act inconclusive, ELG1 genotoxic inconclusive, FLuc modulator 19µM, Rab9 promoter act inconclusive, ELG1 repair inh inconclusive (no result: SMN2 splice enh)
COC(=O)c1sc(NC(=O)COc2ccccc2)nc1C	NPC1 prom act inconclusive, ELG1 genotoxic 18µM, FLuc modulator 17µM, Rab9 promoter act inconclusive, ELG1 repair inh inconclusive
COC(=O)COc1ccc(C2C(C(=O)OC)=C(C)NC3=C2C(=O)c2ccccc23)cc1OC (stereo unspecified)	FLuc modulator inconclusive (no result: NPC1 prom act, ELG1 genotoxic, Rab9 promoter act, ELG1 repair inh)
CCc1ccc(S(=O)(=O)c2nnn3c2nc(NCCC(C)C)c2cc(Cl)ccc23)cc1	none (no result: NPC1 prom act, ELG1 genotoxic, Rab9 promoter act, ELG1 repair inh)
CC(=O)Nc1ccc(-c2csc(NC(=O)Cc3ccccc3F)n2)cc1	FLuc modulator inconclusive (no result: SMN2 splice enh)
COc1ccc(OCC(=O)Nc2ccc3c(c2)nc2n3CCSC2)cc1	FLuc modulator inconclusive
Cc1ccccc1NC(=O)c1sc(NC(=O)COc2ccccc2)c(C#N)c1C	ELG1 repair inh 23µM
CC(=O)Nc1ccc(C(=O)OCc2ccccc2Br)cc1	FLuc modulator inconclusive, Rab9 promoter act inconclusive, ELG1 repair inh inconclusive
CCSc1nnc(N(CCC(=O)O)CCC(=O)O)s1	ELG1 repair inh inconclusive
N#C/C(=C\c1ccc(Br)s1)C(=O)N1CCN(c2ccccc2)CC1	none
COc1cc(/C=N/NC(N)=S)ccc1OC(=O)c1ccc(C)cc1	ELG1 repair inh inconclusive
COc1ccc(N(C(=O)c2snc(C(N)=O)c2N)C(C(=O)NC2CCCCC2)c2ccc(C)o2)c(OC)c1 (stereo unspecified)	none (no result: SMN2 splice enh)
CCN(CC)S(=O)(=O)c1cc(C(=O)NC2CCCCC2)ccc1C	NPC1 prom act 2.8µM, ELG1 genotoxic inconclusive, FLuc modulator 7.6µM, Rab9 promoter act 4µM, ELG1 repair inh inconclusive, SMN2 splice enh inconclusive
O=C(CSc1nc(-c2ccccc2Cl)ns1)c1ccc(Cl)cc1	none
COc1ccc(-c2csc(C3=C(O)CN(C(C)C)C3=N)n2)cc1OC	ELG1 genotoxic inconclusive, FLuc modulator 11µM
CCOC(=O)N1CCN(C(=O)CSCc2ccc(Cl)cc2)CC1	none
CC(C)CCC(CC(C)O)c1n[nH]c(=S)n1-c1ccccc1 (stereo unspecified)	none
Cc1ccc(-c2[nH]ncc2CN2CCN(C(=O)c3cccs3)CC2)cc1C	ELG1 repair inh 12µM (no result: SMN2 splice enh)
Cc1nn(-c2ccccc2)c(Cl)c1/C=N/NC(=O)c1cccnc1	FLuc modulator 13µM, ELG1 repair inh inconclusive, SMN2 splice enh inconclusive
